Results from PubChem BioAssay AID1835 (Johns Hopkins Ion Channel Center, 2009).
Out of some 2,400 compounds screened, about 750 (31%) were called active. The list shows a part of the results. Unmarked numbers belong to inactive results.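 Rule for the calls: active = median signal gain over dofetilide-blocked control wells reaching their mean plus 3 SD, so readout 1 at least 0; inactive = the rest.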

Each molecule was assayed against Voltage-gated inwardly rectifying potassium channel KCNH2 (Homo sapiens) (UniProt Q12809) (assay: hERG protection against dofetilide inhibition, confirmation, cell-based, thallium flux, duplicate retest, dofetilide IC70 (AID 1835)). Settings: hERG cell line, FluxOR thallium flux, dofetilide-blocked; at 10 µM; active compounds read high.
Sequence of Voltage-gated inwardly rectifying potassium channel KCNH2 (Homo sapiens) (Q12809 whole entry, looked up): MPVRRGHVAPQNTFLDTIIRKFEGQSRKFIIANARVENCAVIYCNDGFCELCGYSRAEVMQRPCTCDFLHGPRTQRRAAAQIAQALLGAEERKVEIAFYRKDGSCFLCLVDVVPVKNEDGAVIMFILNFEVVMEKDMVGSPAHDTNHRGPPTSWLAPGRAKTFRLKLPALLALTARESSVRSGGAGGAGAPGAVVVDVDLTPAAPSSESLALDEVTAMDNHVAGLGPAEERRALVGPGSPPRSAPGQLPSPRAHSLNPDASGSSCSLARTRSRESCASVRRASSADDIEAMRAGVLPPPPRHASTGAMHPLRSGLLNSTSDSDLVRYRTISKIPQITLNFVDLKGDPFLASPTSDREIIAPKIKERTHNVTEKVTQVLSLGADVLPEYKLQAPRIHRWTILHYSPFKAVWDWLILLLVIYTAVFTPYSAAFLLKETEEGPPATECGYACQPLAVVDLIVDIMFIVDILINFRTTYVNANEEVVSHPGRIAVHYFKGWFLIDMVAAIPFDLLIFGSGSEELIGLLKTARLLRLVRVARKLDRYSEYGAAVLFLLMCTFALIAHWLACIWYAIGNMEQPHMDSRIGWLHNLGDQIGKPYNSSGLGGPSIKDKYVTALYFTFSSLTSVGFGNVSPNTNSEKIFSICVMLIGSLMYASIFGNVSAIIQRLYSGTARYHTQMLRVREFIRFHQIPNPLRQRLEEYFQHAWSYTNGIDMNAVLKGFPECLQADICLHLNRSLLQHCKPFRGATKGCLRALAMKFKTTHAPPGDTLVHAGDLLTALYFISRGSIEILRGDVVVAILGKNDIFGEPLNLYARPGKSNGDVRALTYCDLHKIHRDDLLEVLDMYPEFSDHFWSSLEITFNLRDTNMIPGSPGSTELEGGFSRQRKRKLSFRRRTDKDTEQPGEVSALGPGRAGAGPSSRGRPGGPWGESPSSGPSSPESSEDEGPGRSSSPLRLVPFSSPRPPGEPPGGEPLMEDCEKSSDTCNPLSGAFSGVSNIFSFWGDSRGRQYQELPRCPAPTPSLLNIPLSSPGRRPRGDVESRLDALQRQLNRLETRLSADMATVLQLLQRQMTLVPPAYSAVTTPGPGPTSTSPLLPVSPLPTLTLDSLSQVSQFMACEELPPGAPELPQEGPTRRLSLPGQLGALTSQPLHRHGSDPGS

| Compound | activity increase over dofetilide control, less the hit threshold |
| --- | --- |
| CCn1nnnc1SCC(=O)N1c2ccccc2Sc2ccccc21 | -17% |
| COC(=O)C1=NN(C(=O)c2cccc(Br)c2)C(O)(c2ccc(Cl)cc2)C1 (stereo not given) | 86% (active) |
| CC(=O)Nc1ccccc1C(=O)C(=O)Nc1ccccc1 | -23% |
| CCCc1cc(C(=O)NNC(=S)Nc2cccc(C)c2)cs1 | -22% |
| Cc1nc2c(C(=O)NCCc3ccccc3)c[nH]n2c(=O)c1Cl | -3% |
| O=C(c1ccccc1)N1CCc2ccccc21 | -6% |
| O=C(COc1ccc(Br)cc1Br)NC(=S)N1CCCc2ccccc21 | 6% (active) |
| COc1ccc(N2CCN(C(=S)NC(=O)c3cccs3)CC2)c([N+](=O)[O-])c1 | 1% (active) |
| Cc1c(Cl)c([N+](=O)[O-])nn1CC(=O)NCC(C)C | -20% |
| Cc1ccc(OCC(=O)NC(=S)Nc2ccc(Br)cn2)cc1C | -13% |
| O=c1c(Cc2ccccc2)c(O)nc2n1CCCS2 | -3% |
| O=C(c1ccc2c(c1)N(Cc1ccccc1F)C(=O)c1ccccc1S2(=O)=O)N1CCCC1 | -10% |
| CCO/C=C1\N=C(c2ccc(F)cc2)OC1=O | -5% |
| Cc1cc(-c2cccc(Br)c2)c(C#N)c(N)n1 | -15% |
| CSc1ccccc1-n1nnnc1SCC(=O)Nc1cc(C)ccc1C | -30% |
| S=c1[nH]nc(Cc2ccc(Br)cc2)n1/N=C/c1ccc(Cl)cc1 | -5% |
| Cc1ccc(C(=O)NC2CCC(C)CC2)o1 (stereo not given) | -23% |
| CCOC(=O)C(=CNc1ccc(OC)cc1[N+](=O)[O-])C(=O)OCC | -10% |
| Cc1ccc(-n2nc(C)c3c2OC(N)=C(C#N)C3c2ccoc2)cc1 (stereo not given) | -19% |
| Cc1cc(=O)oc2cc(OCC(=O)OCC(=O)NC(C)C)ccc12 | -22% |
| Cc1ccc(Cl)cc1NC(=O)COC(=O)c1ccccc1O | -10% |
| C=CCn1c(=S)[nH]c2scc(-c3cccs3)c2c1=O | 90% (active) |
| O=c1c2ccccc2[nH]c(=S)n1CCc1ccccc1 | 20% (active) |
| O=c1[nH]c(=O)n(CCc2ccc(F)cc2)c(O)c1C=NCc1ccc2c(c1)OCO2 | -26% |
| Cc1ccc(C(=O)O)cc1-c1ccc(/C=C2\SC(=O)N(CC(=O)Nc3ccccc3)C2=O)o1 | 87% (active) |
| CCCCNC(=O)COC(=O)c1ccc(NC(C)=O)cc1 | -18% |
| COc1cccc2sc(Nc3nc(-c4ccccn4)cs3)nc12 | -19% |

| Compound | activity increase over dofetilide control, less the hit threshold |
| --- | --- |
| Cc1ccc(OC(=O)c2ccc(Br)o2)cc1 | 37% (active) |
| COc1cc(C(=O)Nc2ccc(O)cc2C(=O)O)ccc1OC(C)=O | 1% (active) |
| CC1=NN(C(=O)c2ccc(Cl)cc2)C(O)(c2ccccc2)C1 (stereo not given) | -11% |
| Cc1cc([N+](=O)[O-])c(C)cc1-c1ccc(/C=N/NC(=O)Cn2nnnc2N)o1 | 0% (active) |
| CCC1(C)Cc2c(sc3nc(SC)[nH]c(=S)c23)CO1 (stereo not given) | 87% (active) |
| O=C(CCN1C(=O)/C(=C\C=C\c2ccccc2)SC1=S)Nc1ccc(C(=O)O)cc1 | 26% (active) |
| C/C(=N\NC(=O)c1ccoc1C)c1cccc2ccccc12 | -13% |
| CCOC(=O)N1CCN(C(=O)CCn2c(=S)[nH]c3ccsc3c2=O)CC1 | -6% |
| Cc1ccc(NC(=O)CN2C(=O)N/C(=C/c3ccccc3OCc3cccc(C(=O)O)c3)C2=O)cc1 | -16% |
| c1ccc(Oc2cccc(OCCn3cncn3)c2)cc1 | -4% |
| O=C(NC(=S)Nc1nc2ccccc2s1)c1ccco1 | -3% |
| CN(C(=S)NC(=O)c1ccc(Cl)cc1)C1CCCCC1 | -3% |
| Cn1c(=O)cc(-c2ccccc2)c2ccccc21 | -28% |
| Oc1ccc(N=Nc2ccccc2-c2nn[nH]n2)c(O)c1 | 6% (active) |
| COc1ccc(NC(=O)C2CCN(S(=O)(=O)c3cn(C)nc3C)CC2)cc1 | -12% |
| O=C(NC(=S)Nc1ccccc1)c1cncc(C#Cc2ccccc2)c1 | -8% |
| Cc1ccc(C(=O)COC(=O)C2CCC2)cc1 | 4% (active) |
| COc1ccc(S(=O)(=O)c2snnc2C)cc1 | -2% |
| Cc1nc(NCc2cccnc2)c2c3c(sc2n1)CC(C)CC3 (stereo not given) | 55% (active) |
| Cc1ccc(Nc2nc(C)cs2)cc1 | -16% |
| CCCCNC(=O)c1onc(CSc2nc3ccccc3[nH]2)c1C(=O)NCCCC | -12% |
| O=C1C(=Cc2cccn2-c2ccc(O)cc2)C(=O)c2ccccc21 | -18% |
| O=C(NC(=S)N1CCN(c2ccccc2)CC1)c1ccccc1 | 16% (active) |
| CCOC(=O)c1c(O)c2ccccc2n(C)c1=O | 5% (active) |
| Cc1c(C)c2ccc(OCC(=O)N[C@@H](Cc3ccccc3)C(=O)O)cc2oc1=O | 2% (active) |
| O=C(CCl)NCCN1C(=O)S/C(=C\c2cccnc2)C1=O | -5% |
| Cc1ccc(NC(=O)CN2C(=O)S/C(=C/c3ccc(-c4cc(C(=O)O)ccc4C)o3)C2=O)cc1C | -29% |

| Compound | activity increase over dofetilide control, less the hit threshold |
| --- | --- |
| Cc1ccc(C(=O)NNC(=S)NC(=O)c2ccccc2)cc1 | -40% |
| CCCCn1nnc(NC(=O)c2ccc(-c3cccc([N+](=O)[O-])c3)o2)n1 | -6% |
| COc1ccccc1C(=O)NNC(=O)C(=O)Nc1ccc(C)c(Cl)c1 | 99% (active) |
| O=C(COC(=O)c1cccs1)NCCN1C(=O)CSC1=O | -9% |
| Fc1cccc2sc(Nc3nnc(-c4ccccc4)o3)nc12 | 59% (active) |
| Cc1cc(F)ccc1NC(=O)C1CCN(C(=O)Nc2ccccc2)CC1 | -17% |
| O=C(NC(=S)Nc1ccc(N2CCCCC2)c(Cl)c1)c1cccs1 | 23% (active) |
| Cc1nnc2c(SC(C)C)nc3ccccc3n12 | -19% |
| CCCC(=O)n1nc(-c2ccccc2)nc1N | -17% |
| Cc1ccc(C)c(NC(=O)C2C3CCCC2C3c2ccccc2)c1 (stereo not given) | -16% |
| C=CCN(c1cccc(C(F)(F)F)c1)S(=O)(=O)c1cccc(C(=O)OCC(=O)Nc2ccccc2)c1 | -6% |
| CCOc1ccc(N=Nc2cc(C(C)C)ccc2O)cc1 | -9% |
| Cc1cc(C)c(-c2c(O)c3c(n(C)c2=O)CC(C)(C)CC3=O)c(C)c1 | -16% |
| CCCOc1ccc(OC(=O)c2ccc(Br)o2)cc1 | 14% (active) |
| Oc1ccc(N=Nc2ccc3c(c2)OCCO3)c2ncccc12 | -4% |
| CC(=O)c1ccc2c3c(cccc13)CC2 | -7% |
| C[n+]1ccccc1/C=C/c1c(F)cccc1F | -2% |
| C=CCc1cc(Cl)ccc1OCCOCCN(C)C | -19% |
| CCn1c(O)c(N=NC2=NC(=O)CS2)c2cc(C)ccc21 | -10% |
| C/C(Cl)=C\Cn1c(O)c(N=NC(N)=S)c2cc(Br)ccc21 | 49% (active) |
| O=C(COC(=O)c1cc[n+]([O-])cc1)Nc1cc([N+](=O)[O-])ccc1Cl | -20% |
| CCC1(c2ccccc2)NC(=S)N(c2ccc(C)c(C)c2)N1 (stereo not given) | 86% (active) |
| COc1ccc(-c2csc(NC(=S)NC(=O)c3ccc4ccccc4c3)n2)cc1OC | -9% |
| O=C(CN1C(=O)NC(Cc2ccccc2)C1=O)Nc1ccccc1OC(F)F (stereo not given) | -10% |
| COc1ccc(N2C(=O)CCC(C(=O)O)C2c2ccc(F)cc2)cc1 (stereo not given) | -5% |
| COc1cc(C2NC(=O)NC(O)(C(F)(F)F)C2C(C)=O)cc(OC)c1OC (stereo not given) | -17% |
| CN1C(=O)/C(=N/OC(=O)c2ccccc2)c2ccccc21 | 3% (active) |

| Compound | activity increase over dofetilide control, less the hit threshold |
| --- | --- |
| CC1CC(C)CN(CCCNC(=O)Cc2c(C(=O)O)[nH]c3ccccc23)C1 (stereo not given) | -14% |
| CC1=CC(=O)C(C(C)C)=CC1=NC(=O)c1ccc(C)cc1 | -36% |
| Cc1c(OC(C)C(=O)NCCN2CCOCC2)ccc2c3c(c(=O)oc12)CCC3 (stereo not given) | 3% (active) |
| Cc1ccc(C)c(Cn2c(O)c(N=NC(=S)Nc3ccccc3F)c3ccccc32)c1 | -2% |
| COc1ccc(NC(=O)C(=O)NNC(=O)C(C)Oc2ccc(Cl)cc2Cl)cc1 (stereo not given) | 59% (active) |
| COc1ccc(C(=O)NNC(=O)C(=O)NC2CCCCC2)cc1 | 5% (active) |
| O=c1c2cc(Br)ccc2nc(-c2ccc(Cl)cc2)n1O | 101% (active) |
| COc1ccc(CC(=O)Nc2ccccc2Oc2ccccc2)cc1 | -13% |
| CCCOC(=S)NC(=O)c1sc2ccccc2c1Cl | 30% (active) |
| O=C(COc1ccc(Cl)cc1Cl)NC(=S)N1CCCc2ccccc21 | 21% (active) |
| COC(=O)n1c(=S)oc2cc(Cl)ccc21 | -13% |
| O=C(CCN1C(=O)/C(=C\C=C\c2ccccc2)SC1=S)Nc1cccc(C(=O)O)c1 | 93% (active) |
| CC(C)(C)c1ccc(C(=O)CC(=O)c2cc(Cl)ccc2O)cc1 | 17% (active) |
| O=C(NC(=S)N1CCCc2ccccc21)c1ccc([N+](=O)[O-])cc1 | 11% (active) |
| CNC(=O)CSc1nnc(-c2ccco2)n1-c1ccccc1 | -14% |
| COc1ccc(-c2ccc(/C=N/NC(=O)c3cccnc3)o2)c([N+](=O)[O-])c1 | 1% (active) |
| COc1cccc(N=Nc2ccc(O)c3ncccc23)c1 | 25% (active) |
| O=C(NN=C1c2ccccc2-c2ccccc21)c1ccccc1 | -5% |
| Cc1ccc2nc(-c3ccncc3)cc(C(=O)Nc3ccc4c(c3)OCCO4)c2c1 | -15% |
| Cc1cc(=O)[nH]c(SCC(=O)Nc2ccccc2C#N)c1C#N | -4% |
| CC(=O)NCCC(=O)N(C)CC1CCN(CCc2cccc(C(F)(F)F)c2)CC1 | -6% |
| O=C(COc1ccccc1)Nc1ccc(S(=O)(=O)Nc2ccccn2)cc1 | -18% |
| O=c1oc2cc(OCCO)ccc2c2c1CCCC2 | -8% |
| Cc1cc(=O)oc2c3c(cc(OCC(=O)N[C@@H](Cc4ccccc4)C(=O)O)c12)OC(C)(C)CC3 | -3% |
